Screening data from PubChem BioAssay.
Only some compounds are listed: those with a hit (about 3.7% of all), similar ones and a draw of the others.
Anthrax LF prot: Bacillus anthracis LF protease inhibitors, primary screen, biochemical, multiplex microsphere, MLPCN library. multiplex microsphere protease cleavage assay. 0.12% of 360,000 active. inhibition, % at 10 µM. Lethal factor (Bacillus anthracis), P15917; note: plate controls were buffer without enzyme for full effect and enzyme alone for no effect
Target sequence (P15917 whole entry, looked up): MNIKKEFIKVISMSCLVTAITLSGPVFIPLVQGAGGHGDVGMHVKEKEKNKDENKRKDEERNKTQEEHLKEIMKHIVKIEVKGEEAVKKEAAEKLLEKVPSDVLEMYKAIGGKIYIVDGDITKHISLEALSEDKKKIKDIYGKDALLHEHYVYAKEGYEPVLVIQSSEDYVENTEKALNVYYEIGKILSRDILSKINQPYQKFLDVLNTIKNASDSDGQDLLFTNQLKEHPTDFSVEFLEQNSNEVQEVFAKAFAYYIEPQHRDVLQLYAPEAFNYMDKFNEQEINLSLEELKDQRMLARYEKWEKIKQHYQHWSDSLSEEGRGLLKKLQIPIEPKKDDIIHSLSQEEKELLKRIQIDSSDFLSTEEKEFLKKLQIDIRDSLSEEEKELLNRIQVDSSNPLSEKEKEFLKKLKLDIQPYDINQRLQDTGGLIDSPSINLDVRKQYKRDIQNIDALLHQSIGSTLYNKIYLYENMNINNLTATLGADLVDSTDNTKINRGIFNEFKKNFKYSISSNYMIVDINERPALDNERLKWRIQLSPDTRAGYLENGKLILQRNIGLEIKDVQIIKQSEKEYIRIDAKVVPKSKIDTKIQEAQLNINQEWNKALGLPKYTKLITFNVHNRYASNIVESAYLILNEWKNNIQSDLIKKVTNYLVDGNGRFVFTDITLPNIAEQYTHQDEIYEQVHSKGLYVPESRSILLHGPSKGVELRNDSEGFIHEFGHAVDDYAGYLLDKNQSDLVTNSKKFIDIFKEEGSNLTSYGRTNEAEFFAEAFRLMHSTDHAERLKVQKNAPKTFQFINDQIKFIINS
Autofluor counter: compound fluorescence in toxin protease inhibitor counterscreen; compound autofluorescence counterscreen, microsphere flow cytometry; stronger effect = higher value; 3.1% of 360,000 active; fluorescence intensity (test concentration not listed); AID 624483; in the data active = fluorescence intensity above about 16000; inconclusive = no clear call, values can overlap the other calls
BoNT A protease: BoNT/A light chain protease inhibitors, primary screen, biochemical, flow cytometry, MLPCN library. Botulinum neurotoxin type A light chain protease (Clostridium botulinum A str. ATCC 3502). multiplex microsphere protease substrate cleavage. inhibition, % at 10 µM. 0.17% of 360,000 active; note: plate controls were buffer without enzyme for full effect and enzyme alone for no effect
BoNT F protease: BoNT/F light chain protease inhibitors, primary screen, biochemical, flow cytometry, MLPCN library. Botulinum neurotoxin type F light chain protease (Clostridium botulinum). Multiplex microsphere protease cleavage assay. 0.22% of 360,000 active. inhibition, % at 10 µM; in the data active = inhibition above about 35%, passing the limit was not always enough; inconclusive = no clear call, values can overlap the other calls; note: plate controls were buffer without enzyme for full effect and enzyme alone for no effect
MazEF act: activators of E. coli MazEF toxin-antitoxin RNase, primary screen, biochemical, fluorescence, uHTS | FAM/BHQ RNA-DNA oligo cleavage fluorescence, 5 h | activation, % at 20 µM | 0.32% of 350,000 active | Endoribonuclease toxin MazF (Escherichia coli (strain K12)), P0AE70; in the data active = activation above about 50%
Active calls of the source: *. Cut-off read from the data, not from the text of the source, unless noted: active = inhibition above about 30%; inconclusive = no clear call, values can overlap the other calls; inactive = below that.

O=C(CSc1ccc(-c2ccc(F)cc2)nn1)N1CCCCC1 was read as Anthrax LF prot 1, Autofluor counter 10605, BoNT A protease 0, BoNT F protease -1 and MazEF act -4.
Screening COc1ccc(CN(C)C(=O)C2CSC3(C)CCC(=O)N23)c(OC)c1 (stereo unspecified) returned Anthrax LF prot -8, Autofluor counter 3491, BoNT A protease 0, BoNT F protease -4 and MazEF act -14.
COc1cccc(NC(=S)NCc2ccc3c(c2)cc(C)n3C)c1 was read as Anthrax LF prot -84, Autofluor counter 2002, BoNT A protease 54*, BoNT F protease -121 and MazEF act 3.
For Cc1nc2ccccc2n1C1CC(=O)N(Cc2ccccc2)C1=O (stereo unspecified) the results were Anthrax LF prot -3, Autofluor counter 23623*, BoNT A protease -2, BoNT F protease -4 and MazEF act 2.
O=C1CN(N=Cc2ccco2)C(=O)N1 was read as Anthrax LF prot 8, Autofluor counter 4028, BoNT A protease 0, BoNT F protease 6 and MazEF act 3.
`CS(=O)(=O)N(Cc1ccccc1)c1ccccc1C(=O)Nc1ccccc1C(=O)NCc1ccco1` gave Anthrax LF prot -5, Autofluor counter 23578*, BoNT A protease -2, BoNT F protease -2 and MazEF act -3.
`COc1cc(C)c(S(=O)(=O)Nc2ccc(CC(=O)O)cc2)cc1C` gave Anthrax LF prot -3, Autofluor counter 25248*, BoNT A protease -6, BoNT F protease -8 and MazEF act -6.
COc1ccc(-n2c(SCC(=O)Nc3ccc4c(c3)OCO4)nc3ccccc3c2=O)cc1 was read as Anthrax LF prot -6, Autofluor counter 23540*, BoNT A protease -2, BoNT F protease -8 and MazEF act -6.
Screening CCN(C1CCCCC1)S(=O)(=O)CCNC(=O)c1ccc(OC)cc1 returned Anthrax LF prot 0, Autofluor counter 4006, BoNT A protease 0, BoNT F protease 0 and MazEF act 6.
Cc1nc2nc(C(F)(F)F)[nH]c2nc1C was read as Anthrax LF prot -7, Autofluor counter 4015, BoNT A protease 0, BoNT F protease 4 and MazEF act 6.
For COc1ccccc1NC(=O)N1CCN(c2cccc(C(F)(F)F)c2)CC1 the results were Anthrax LF prot -1, Autofluor counter 23145*, BoNT A protease -1, BoNT F protease -3 and MazEF act -13.
For Cc1ccc(S(=O)(=O)NCc2ccc(N3CCN(C(=O)OC(C)(C)C)CC3)cc2)cc1 the results were Anthrax LF prot 0, Autofluor counter 6092, BoNT A protease -2, BoNT F protease 3 and MazEF act 5.
For Cc1ccc(-n2c(N)c(C(N)=O)sc2=S)cc1 the results were Anthrax LF prot -3, Autofluor counter 2211, BoNT A protease -1, BoNT F protease -8 and MazEF act 4.
Screening CSc1ccccc1C(=O)Nc1ccc(C)c(C)c1 returned Anthrax LF prot -9, Autofluor counter 16135*, BoNT A protease inconclusive, BoNT F protease 1 and MazEF act -4.
Screening Cc1ccnc(N(C(=O)c2cccs2)C(=O)c2cccs2)c1 returned Anthrax LF prot 4, Autofluor counter 3400, BoNT A protease -2, BoNT F protease -1 and MazEF act 6.
For O=C(Cn1c(C(F)(F)F)nc2ccccc21)c1ccc(Cl)cc1 the results were Anthrax LF prot 3, Autofluor counter 18546*, BoNT A protease 3, BoNT F protease 2 and MazEF act 3.
`COc1ccc(NC(=O)C2(C)Cc3c(-c4ccc5c(c4)OCO5)ccnc3O2)cc1OC` (stereo unspecified) gave Anthrax LF prot -9, Autofluor counter 2867, BoNT A protease -1 and BoNT F protease -5.
For CCN(CC(=O)Nc1cc(S(=O)(=O)N2CCOCC2)ccc1C)Cc1ccccc1 the results were Anthrax LF prot inconclusive, Autofluor counter inconclusive, BoNT A protease inconclusive, BoNT F protease inconclusive and MazEF act -4.
`Cc1ccc(Nc2ncccc2C(=O)NCc2cccs2)c(C)c1` gave Anthrax LF prot -4, Autofluor counter 21631*, BoNT A protease inconclusive, BoNT F protease -10 and MazEF act 5.
For COc1ccccc1CNC(=O)c1csc2c1CCCC2 the results were Anthrax LF prot 0, Autofluor counter 4041, BoNT A protease -1, BoNT F protease -1 and MazEF act 5.
O=C1c2ccccc2-c2c1cccc2C(=O)N1CCCCC1 was read as Anthrax LF prot 6, Autofluor counter 3117, BoNT A protease 1, BoNT F protease 2 and MazEF act 3.
For CC[C@]1(C(=O)OC)[C@H]2C(=O)N(Cc3ccccc3)C(=O)[C@H]2[C@H]2CN=C(SCC3CC3)N21 the results were Anthrax LF prot -5, Autofluor counter 2921, BoNT A protease -1, BoNT F protease -7 and MazEF act 7.
For CCOC(=O)N1CCN(C(=O)c2cccn3c(=O)c4sccc4nc23)CC1 the results were Anthrax LF prot -8, Autofluor counter 22718*, BoNT A protease inconclusive, BoNT F protease -3 and MazEF act 6.
`CCCN1C(=O)c2ccccc2NC1c1ccc(Cl)c(Cl)c1` (stereo unspecified) gave Anthrax LF prot 6, Autofluor counter 4053, BoNT A protease -1, BoNT F protease -14 and MazEF act 6.
`c1csc(-c2cnc3n2CCCC3)c1` gave Anthrax LF prot -4, Autofluor counter 4734, BoNT A protease -1, BoNT F protease -27 and MazEF act 5.
For O=C(C1COc2ccccc2O1)N1CCN(S(=O)(=O)c2ccccc2)CC1 (stereo unspecified) the results were Anthrax LF prot 0, Autofluor counter 4636, BoNT A protease -2, BoNT F protease -3 and MazEF act 3.
Screening CN(C)c1cc(-c2ccc([N+](=O)[O-])cc2)oc(=O)c1Cl returned MazEF act 54*.
`CNC(=O)NC1CCCCc2sccc21` (stereo unspecified) gave Anthrax LF prot -2, Autofluor counter 16866*, BoNT A protease 0, BoNT F protease -3 and MazEF act -9.
CN(C)[C@H]1N(C(=O)c2ccc(Br)cc2)N=C2c3ccccc3S(=O)(=O)N21 was read as Anthrax LF prot -1, Autofluor counter 19842*, BoNT A protease inconclusive, BoNT F protease 0 and MazEF act 1.
`CC(=O)C(N=Nc1ccccc1)(Sc1nnc(-c2ccccc2)n1-c1ccccc1)C(=O)Nc1ccccc1` (stereo unspecified) gave Anthrax LF prot -3, Autofluor counter 19172*, BoNT A protease 3, BoNT F protease 4 and MazEF act -3.
Screening CCOc1ccc(C(=S)N2CCOCC2)cc1OCC returned Anthrax LF prot 2, Autofluor counter 23260*, BoNT A protease -1, BoNT F protease 0 and MazEF act 2.
